Each structure is given as a SMILES string. About 10,000 (2.8%) of roughly 360,000 compounds were called active. Roughly 4% stayed inconclusive and do not appear here. For the sample, actives were picked, then their nearest neighbours and some compounds at random. Values without a mark were called inactive. Calls come from the whole dose curve; as a rule, active = well fitted inhibition curve with a large enough effect; inconclusive = small, poorly fitted or top-dose-only effect; inactive = flat fitted curve, though single readings scatter.
% is set by controls: 0 for no effect and ±100 for the full control effect; potency is the fitted concentration of half-maximal effect.

Sequence of Serine/threonine-protein kinase PLK1 (Homo sapiens) (P53350 whole entry, looked up, the tested form may be a part): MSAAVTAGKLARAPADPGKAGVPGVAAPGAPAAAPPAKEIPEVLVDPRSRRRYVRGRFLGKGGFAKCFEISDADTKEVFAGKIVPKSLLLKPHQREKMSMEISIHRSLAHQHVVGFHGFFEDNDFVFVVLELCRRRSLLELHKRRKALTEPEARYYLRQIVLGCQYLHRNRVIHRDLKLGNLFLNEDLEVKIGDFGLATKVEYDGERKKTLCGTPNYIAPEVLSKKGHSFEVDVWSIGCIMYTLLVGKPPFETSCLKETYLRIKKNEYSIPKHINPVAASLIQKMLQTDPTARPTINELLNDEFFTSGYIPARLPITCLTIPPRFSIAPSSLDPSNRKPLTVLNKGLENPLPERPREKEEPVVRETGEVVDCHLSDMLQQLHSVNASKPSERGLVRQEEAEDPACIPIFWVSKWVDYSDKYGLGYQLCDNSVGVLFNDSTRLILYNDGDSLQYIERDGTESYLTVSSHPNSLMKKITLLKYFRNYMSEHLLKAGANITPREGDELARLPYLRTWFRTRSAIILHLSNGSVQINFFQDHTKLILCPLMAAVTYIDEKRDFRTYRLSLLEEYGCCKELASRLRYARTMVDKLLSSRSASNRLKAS

The assay concerns the target Serine/threonine-protein kinase PLK1 (Homo sapiens) (UniProt P53350). Kind of assay: qHTS for Inhibitors of PLK1-PDB (polo-like kinase 1 - polo-box domain): Primary Screen. For max response, negative = inhibition: series mostly up to about 57 µM. Note: nearly all actives have a fitted effect of over 65% in size. To be noted: Plk1 PBD binding of FITC phosphopeptide, fluorescence polarization. In general terms: Quantitative high-throughput screening tests each substance at several concentrations.
On to `COC(=O)c1c(NC(=O)C2CC(C)=C(C)CC2C(=O)O)sc2c1CCCCC2` (configuration not stated), for which the max response, negative = inhibition was -20.4%. On the same count and under the same terms, the figure for `C[C@@H]1CN([C@@H](C)CO)S(=O)(=O)c2ccc(C#Cc3cccc(F)c3)cc2O[C@H]1CN(C)S(=O)(=O)c1cn(C)cn1` is -28.6%; for `COC(=O)c1ccc(COC(=O)c2c(C)nn(Cc3ccccc3Cl)c2Cl)o1` it is -10.8%. `CCCNC(=O)c1cc(C2CCCCN2C(=O)OC)on1` (configuration not stated): the max response, negative = inhibition was -6.79%. Still for that read-out and setting: in the case of `CC(C)(C)CC(=O)Nc1nc(C(N)Cc2ccc(C(F)(F)F)cc2)cs1` (configuration not stated) it was -8.43%; in that of `O=C1NC[C@H](Cc2ccc(O)cc2)N(C[C@H]2CCCN2C[C@H](Cc2ccccc2)N2C[C@H](Cc3ccccc3)N(CCc3ccccc3)C(=O)C2=O)C1=O`, -6.61%. Regarding `O=C(c1ccccc1Oc1ccccc1)N1CCN(c2ccc(F)cc2)CC1`, the Potency was 26.7 µM (active). On the same count and under the same terms, the figure for `O=C(CCc1nnc(Cc2ccc3c(c2)OCO3)o1)NCCc1ccccc1Cl` is 21.2 µM (active). Regarding `NC(=O)C1(Nc2ccccc2Cl)CCCC1`, the max response, negative = inhibition is -11.6%. Same read-out and setting: the figure for `COc1cc(C(=O)OCCCN2CCOCC2)cc(OC)c1OC` is 0.976%; for `CCC1OC(C2CC2)CC2=C1C(=O)OC(C)(C)O2` (configuration not stated) it is -2.05%; for `CCn1c(SCC(=O)N2CCCC2=O)nc2ccccc21` it is -10%. On to `CCc1cccc(C)c1NC(=O)CSc1nnc(-c2ccco2)n1N`, for which the max response, negative = inhibition was -0.459%. On the same count and under the same terms, in the case of `OC(c1ccc(Cl)c(F)c1)c1ncc(-c2ccccc2Cl)[nH]1` (configuration not stated) it was 3.86%; in that of `CCOC(=O)N1CCN(C(c2ccnc3ccccc23)c2nnnn2-c2c(C)cccc2C)CC1` (configuration not stated), 6.16%. Consider `CCNCCC(=O)N1c2ccccc2Sc2ccc(NC(=O)OCC)cc21`, for which the max response, negative = inhibition is 4.19%. Regarding `CCc1nc2ccc(C(=O)N(C)CCN(C)C)cn2c1N(CC)CCOC`, the max response, negative = inhibition is -14.3%.

On to `O=C1CC[C@H](O)CCN1[C@H](CSc1ccc(Br)cc1)Cc1ccccc1`, for which the Potency is 11.9 µM (active). As for `CC(=O)N1c2ccc(S(=O)(=O)NCCC(=O)N(C)C3CCCCC3)cc2CC1C` (configuration not stated), the Potency was 2.99 µM (active). Take `O=C(Nc1ccc2c(c1)[C@@H]1C[C@@H](CC(=O)N3CCCCC3)O[C@@H](CO)[C@@H]1O2)NC1CCCCC1`: the max response, negative = inhibition is 2.32%. Same read-out and setting: the figure for `COC(=O)c1ccc2nc(C3CCCCC3)c(Cc3cccc(F)c3)n2c1` is -6.81%. With `O=C(NN=Cc1ccccc1O)NN=Cc1ccccc1O`, the max response, negative = inhibition was -11.7%. Regarding `CCOC(=O)c1cnc(SCC(=O)Nc2ccccc2C(=O)OC)nc1N`, the max response, negative = inhibition was 0.561%. Consider `COc1ccc(-c2cc3c(c4c2ccn4C)C2CCC3C2)cn1` (configuration not stated), for which the max response, negative = inhibition is -0.384%. In the case of `O=C(c1ccc(F)cc1)n1c(=S)nc2ccccn21`, the Potency is 26.7 µM (active). Regarding `CCN(CC)CCN(C(=O)c1ccc2c(c1)CCCC2)c1nc2c(OC)cccc2s1`, the max response, negative = inhibition was -2.72%.

Turning to `CO[C@@H]1CN(C)C(=O)c2cc(NC(=O)C3CC3)ccc2OC[C@H](C)N(C(=O)CN2CCOCC2)C[C@@H]1C`, the max response, negative = inhibition was -4.89%.

On to `O=C1c2ccccc2C(=O)N1CCCCCCN1C(=O)c2ccccc2C1=O`, for which the max response, negative = inhibition was -2.55%.

Consider `O=C(NC1Cc2ccccc2C1)c1cc(COc2cccc(C(F)(F)F)c2)on1`, for which the max response, negative = inhibition was -5.34%. The same measure, in the same setting: in the case of `CCn1c(SCC(=O)N/N=C/c2ccncc2)nc2ccccc21` it was -2.87%; in that of `CSc1ccc(CN2CCC2(C)C(=O)NCc2ccccc2Br)cc1` (configuration not stated), 2.74%.

As to `O=C(C1CC(=O)N(C2CCCCC2)C1)N1CCN(c2ccccc2)CC1` (configuration not stated), the max response, negative = inhibition is -15.5%. `CC(=O)N(C1=C(Cl)C(=O)c2ccccc2C1=O)c1ccc(C(=O)O)cc1`: the Potency was 2.99 µM (active). On to `Cc1cc(/C=C2/NC(=O)NC2=O)c(C)n1-c1cccnc1`, for which the max response, negative = inhibition was 2.71%. `COC(=O)c1ccc2nc(-c3cccc(Br)c3)c(Cc3ccc(OC)cc3C)n2c1`: the max response, negative = inhibition was -4.35%. On the same count and under the same terms, in the case of `Cc1cccc(S(=O)(=O)N(C)C[C@H]2OCc3cnnn3CCCC(=O)N([C@@H](C)CO)C[C@H]2C)c1` it was -16.9%. Take `COc1ccc(-c2cc(NC=O)c3ncc(-c4cc(OC)c(OC)c(OC)c4)n3c2)c(OC)c1`: the max response, negative = inhibition was -18.1%. As for `Oc1ccc2ccc3cccc[n+]3c2c1`, the Potency was 4.74 µM (active). With `CCCOc1ccc(Cn2c(O)cc(=O)[nH]c2=O)cc1`, the max response, negative = inhibition is -26.3%. Same read-out and setting: in the case of `COC(=O)c1ccc2nc(-c3cccc(Br)c3)c(Cc3ccccc3C(F)(F)F)n2c1` it was -0.95%; in that of `Cc1ccc([C@@H]2CC(=O)[C@@H]3CN(S(=O)(=O)c4ccc(C)cc4)[C@H](c4ccccc4F)C[C@@H]3N2S(=O)(=O)c2ccc(Cl)cc2)cc1`, 3.58%. The same measure, in the same setting: in the case of `CNc1cncc(-c2cccc(C(=O)N3CCOCC3)c2)n1` it was -3.85%.

With `CN1CCN(CCCCOc2ccccc2-c2ccccc2)CC1`, the max response, negative = inhibition was -11.3%. For the compound `CC1CCN(C(=O)CSc2nnc(-c3ccco3)n2N)CC1`, the max response, negative = inhibition was -0.744%. Consider `CCCc1nc2sc3c(c2c(=O)n1NC(=O)CCCl)CCCC3`, for which the max response, negative = inhibition was -16.7%. As for `Cc1cccc(NC(=O)c2cc(S(=O)(=O)N3CCC4(CC3)OCCO4)ccc2F)c1`, the Potency is 26.7 µM (active). As to `Cc1ccc(S(=O)(=O)N2CCN(S(=O)(=O)N3CCOCC3)CC2)cc1`, the max response, negative = inhibition is -4.72%. As for `O=c1[nH]c2ccccc2n2c(-c3ccccc3)nnc12`, the Potency is 0.947 µM (active).

In the case of `Cc1ccc(S(=O)(=O)N2CCN(C(=O)N3CCOCC3)CC2)c(C)c1`, the max response, negative = inhibition was 3.35%. `CCc1ccc(-n2c(=S)sc3c(=O)n(-c4ccccc4OC)c(=S)[nH]c32)cc1`: the Potency is 11.9 µM (active). Regarding `O=C(c1ccco1)N1CCN(C(=O)C2CC(c3ccc(F)cc3)=NO2)CC1` (configuration not stated), the Potency was 26.7 µM (active). For the compound `CC(C)NC(=O)N1Cc2cc(C(=O)NCC(F)(F)F)nc(-c3cccc(-c4cc5ccccc5o4)c3)c2[C@@H]1CCO`, the max response, negative = inhibition was -2.2%. Still for that read-out and setting: in the case of `CCOC(=O)[C@]12CCCC=C1N(CCC1=CCCCC1)C(=O)[C@H](CC(=O)N1CCOCC1)C2` it was -15.5%; in that of `Cc1cc(NC(=O)CSc2nc(C(C)C)nc3sc4c(c23)CCC(C)C4)no1` (configuration not stated), -3.46%; in that of `Nc1ncnc2c1ncn2[C@@H]1O[C@H](C(=O)NCC(F)(F)F)[C@@H](O)[C@H]1O`, -5.72%. Still for that read-out and setting: the figure for `Cc1[nH]c2ccccc2c1C(=O)CN1CC(C)CC(C)C1` (configuration not stated) is -9.93%. Consider `Cc1ccc(-c2c(N)nc3ncccn23)cc1`, for which the max response, negative = inhibition is 2.55%.

The values above are taken from PubChem BioAssay AID720504 (National Center for Advancing Translational Sciences (NCATS), 2013).
